This is a sample that favours compounds with a hit; in the whole collection about 1.1% have one here.
NR2F2 inh – inhibitors of human COUP-TFII (NR2F2); P24468; HEK293T NGFI-A luciferase reporter, luminescence; inhibition, % at 8.6 µM; 370,000 compounds, 0.7% hits;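 active = inhibition above a per-plate cutoff, mean inhibition of test wells between control levels plus 3 SD, cut at about 38% in these data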;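 also: cells cotransfected with COUP-TFII expression vector driving the NGFI-A reporter; 0% = median of COUP-TF2 test wells and 100% = reporter-only cells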
GalR3 antagonist – antagonists of human GalR3 | HEK293 GalR3-CNG cAMP membrane potential fluorescence; galR3 body fused to GalR1 C-terminus | inhibition, % at 3 µM | 360,000 compounds, 0.44% hits;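 active = inhibition above the screen-wide average plus 3 SD, cut at about 13% in these data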;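 also: forskolin and galanin both at EC90 stimulate the cells; cAMP rise reported by CNG channel membrane potential dye signal; 0% = forskolin plus galanin with DMSO and 100% = forskolin alone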
NCOA2 inhibitor – human SRC2 (NCOA2) inhibition | HEK293 GAL4-SRC2 luciferase reporter, luminescence | Q15596 | AID 651957 | 370,000 compounds, 0.17% hits | inhibition, % at 9 µM;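 active = inhibition above the mean inhibition of all tested compounds plus 3 SD, set per campaign, cut at about 52% in these data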;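 also: 0% = DMSO treated cells and 100% = cells given Gossypol at 36 µM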
SRC1 inh – inhibits human SRC1 coactivator; inhibition, % at 3.6 µM; AID 588354; Q15788; HEK293 GAL4-SRC1 luciferase reporter, luminescence; 360,000 compounds, 0.12% hits;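 active = inhibition above the campaign mean plus 3 SD, with each screening campaign given its own cutoff, cut at about 60% in these data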;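 also: 0% = DMSO treated cells and 100% = gossypol at 36 µM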
Target sequence (Q15788 whole entry, looked up, the tested form may be a part): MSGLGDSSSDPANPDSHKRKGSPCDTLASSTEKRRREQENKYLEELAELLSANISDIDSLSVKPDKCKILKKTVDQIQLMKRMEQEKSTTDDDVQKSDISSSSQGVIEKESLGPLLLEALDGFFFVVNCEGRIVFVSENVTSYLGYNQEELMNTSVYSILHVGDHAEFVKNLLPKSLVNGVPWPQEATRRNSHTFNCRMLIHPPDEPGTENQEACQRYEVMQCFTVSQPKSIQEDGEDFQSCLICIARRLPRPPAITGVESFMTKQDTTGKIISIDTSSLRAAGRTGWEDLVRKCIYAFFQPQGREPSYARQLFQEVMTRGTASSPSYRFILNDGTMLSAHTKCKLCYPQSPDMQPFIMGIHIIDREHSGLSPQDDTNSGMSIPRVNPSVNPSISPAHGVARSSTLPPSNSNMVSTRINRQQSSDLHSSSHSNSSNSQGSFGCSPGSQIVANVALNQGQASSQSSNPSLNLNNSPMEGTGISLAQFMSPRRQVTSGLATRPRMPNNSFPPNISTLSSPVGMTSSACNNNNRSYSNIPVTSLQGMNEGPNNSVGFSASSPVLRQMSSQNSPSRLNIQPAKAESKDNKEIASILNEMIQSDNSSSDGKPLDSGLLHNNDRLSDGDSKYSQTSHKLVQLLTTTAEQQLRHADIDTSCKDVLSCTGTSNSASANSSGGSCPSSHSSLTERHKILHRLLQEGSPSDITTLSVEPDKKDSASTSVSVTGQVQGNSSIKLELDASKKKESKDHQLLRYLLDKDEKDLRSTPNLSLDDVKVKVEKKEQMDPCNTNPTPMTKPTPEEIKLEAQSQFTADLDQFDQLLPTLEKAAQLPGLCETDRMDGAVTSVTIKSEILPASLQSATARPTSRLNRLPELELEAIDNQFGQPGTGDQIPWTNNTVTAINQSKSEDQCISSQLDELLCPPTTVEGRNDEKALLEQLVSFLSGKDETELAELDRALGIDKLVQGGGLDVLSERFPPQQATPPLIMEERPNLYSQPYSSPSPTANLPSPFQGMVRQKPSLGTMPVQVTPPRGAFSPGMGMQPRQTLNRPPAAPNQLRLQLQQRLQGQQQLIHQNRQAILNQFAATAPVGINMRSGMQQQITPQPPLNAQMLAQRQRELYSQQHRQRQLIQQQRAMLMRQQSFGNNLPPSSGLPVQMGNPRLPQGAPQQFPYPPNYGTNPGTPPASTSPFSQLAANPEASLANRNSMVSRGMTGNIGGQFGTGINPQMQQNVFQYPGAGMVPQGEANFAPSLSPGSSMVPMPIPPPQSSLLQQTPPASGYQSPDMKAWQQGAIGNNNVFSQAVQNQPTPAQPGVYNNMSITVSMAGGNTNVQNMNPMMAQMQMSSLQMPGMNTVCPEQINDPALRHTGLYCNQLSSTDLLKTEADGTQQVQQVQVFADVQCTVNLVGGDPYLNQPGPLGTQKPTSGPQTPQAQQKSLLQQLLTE
LRH-1 inv ag – inverse agonists of human LRH-1 (NR5A2); O00482; HEK293T StAR-luciferase reporter, LRH-1 transfected, 24 h; inhibition, % at 3.6 µM; AID 602396; 360,000 compounds, 0.13% hits;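 active = inhibition above the mean inhibition of all tested compounds plus 3 SD, cut at about 73% in these data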;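 also: 0% = DMSO wells and 100% = reporter-only cells lacking LRH-1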
SRC3 inh – inhibits human SRC3 coactivator; Q9Y6Q9; HEK293 GAL4-SRC3 luciferase reporter, luminescence; inhibition, % at 3.6 µM; 360,000 compounds, 0.17% hits; AID 588352;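 active = inhibition above a per-campaign cutoff, the mean of all compounds plus 3 SD, cut at about 60% in these data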;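 also: 0% = DMSO-treated cells and 100% = gossypol-treated cells at 36 µM; higher means less SRC3-driven luciferase light from the GAL4 reporter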
Gal4-VP16 ctr – inhibits VP16 reporter, flagging COUP-TFII antagonist hits. HEK293 Gal4-VP16 luciferase reporter, luminescence. 2,500 compounds, 25% hits. shares compounds with NR2F2 inh. inhibition, % at 8.5 µM; in the data active = inhibition above about 13%
COUP-TFII conf – COUP-TFII (NR2F2) inhibition, confirmation assay; HEK293 NGFI-A luciferase reporter, luminescence; shares compounds with NR2F2 inh; inhibition, % at 8.5 µM; 2,500 compounds, 45% hits;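 active = mean inhibition over three repeats above a set limit taken from the earlier primary screen, cut at about 38% in these data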;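 also: 100% = cells given the luciferase reporter alone without the COUP-TF2 vector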
An asterisk follows results filed as active; x = no result given; ! = not active in a repeat.

SMILES	NR2F2 inh	GalR3 antagonist	NCOA2 inhibitor	SRC1 inh	LRH-1 inv ag	SRC3 inh	Gal4-VP16 ctr	COUP-TFII conf
Cc1nc2c(-c3ccc(Cl)cc3)cnn2c(N)c1-c1ccc(F)cc1	52*	-10	42	49	29	50	1	68*
N#C/C(=N/Nc1ccc(OC(F)(F)F)cc1)C(N)=S	38*	-5	21	-2	-15	32	-121	-54
COc1ccc(/C=C/S(=O)(=O)NCC(C)C)c(CNC(=O)OC(C)(C)C)c1	-4	x	-19	x	x	x	x	x
Cc1ccc(CC(=O)Nc2cccnc2)cc1	-10	-2	19	4	1	8	x	x
Cc1cccc(NC(=O)CNC(=O)[C@H]2O[C@@H](n3cnc4c(N)ncnc43)[C@H](O)[C@@H]2O)c1C	0	-5	-1	-30	-5	3	x	x
CCC(NC(=O)CCc1c(C)c2cc3c4c(oc3cc2oc1=O)CCCC4)C(=O)O (stereo unspecified)	40*	-11	65*	13	4	11	46*	42*
COc1ccc(Oc2c(Br)cnn(Cc3cccc4ccccc34)c2=O)cc1	2	x	-12	x	x	x	x	x
CC1OC2CC(=O)OC2C2=C1C(=O)c1c(O)cccc1C2=O (stereo unspecified)	107*	-10	95*	91*	104*	96*	97*	110*
CCOC(=O)N1CCC(NC(=O)C2CCCN(Cc3nc(-c4ccc(CC)cc4)oc3C)C2)CC1 (stereo unspecified)	54*	11	19	4	31	38	0	45*
Cc1ccc(Cn2nnc3c2-c2ccccc2S(=O)(=O)N(C)C3)cc1	5	x	19	x	x	x	x	x
COc1cc(OC)c(N(C)S(=O)(=O)c2cccc(C(=O)OCC(=O)c3c[nH]c4ccccc34)c2)cc1Cl	62*	-10	32	16	15	17	6	53*
COC(=O)Nc1cc(C)nc2ccccc12	-3	-1	-10	5	17	13	x	x
COC(=O)c1cccc(CN2C(=O)C(C)Sc3ccc(C(C)=O)cc32)c1 (stereo unspecified)	-14	-9	-27	-13	-70	-44	x	x
COc1ccc(-c2cc(C(=O)Nc3cccc(O)c3)no2)cc1	50*	-12	9	-33	-42	-30	-7	8
O=C1NC(=Nc2ccccc2Cl)S/C1=C\c1ccc(C(=O)O)cc1	-8	-8	-6	7	-6	-10	x	x
Cc1nccc(-c2ccc(-n3cnc4ccccc43)cc2)n1	23	-3	18	21	2	42	x	x
COc1ccc(NC(=O)c2cc(S(=O)(=O)N3CCCCC3)ccc2OC)cc1	-7	-8	-2	5	2	8	x	x
COc1ccc(Nc2nc(N3CCCCC3)c3ccccc3n2)cc1	38*	-9	13	12	10	5	-1	10
Cc1ccc(N(C(=O)CNC(=O)c2ccco2)C(C(=O)NC2CCCCC2)c2cccnc2)cc1C (stereo unspecified)	-8	-9	-23	1	1	1	x	x
CCOc1cc(/C=N/Nc2nnc(C)n2N)ccc1O	49*	-7	-3	9	55	6	5	9
CN(c1ccc(C(=O)N2CCN(Cc3ccc4c(c3)OCO4)CC2)cc1)S(=O)(=O)c1ccccc1	48*	-7	36	28	37	26	9	35
O=c1cc(-c2ccc(O)cc2)oc2ccc3ccccc3c12	55*	-5	46	12	21	28	14*	46*
CCOCCOC(=O)c1[nH]c2c(c1C)C(=O)CC(c1ccc(OC)c(OC)c1)C2 (stereo unspecified)	46*	-1	2	-2	9	6	-4	7
COC(=O)[C@@]12C[C@@H](CC(=O)NCc3cccc(C(F)(F)F)c3)C(=O)N(CCc3ccc(OC)c(OC)c3)C1=CCC(C)(C)C2	1	-4	2	x	13	x	x	x
CC(C)(C)c1ccc(CNc2nc(-c3ccccn3)nnc2-c2ccccc2)cc1	49*	x	x	x	x	x	9	16
SMILES	NR2F2 inh	GalR3 antagonist	NCOA2 inhibitor	SRC1 inh	LRH-1 inv ag	SRC3 inh	Gal4-VP16 ctr	COUP-TFII conf
Nc1ccn(C2OC(CO)C(O)C2O)c(=O)n1 (stereo unspecified)	3	0	-7	43	2	29	x	x
CC(C)N1C/C(=C/c2ccsc2)C(=O)/C(=C/c2ccsc2)C1	47*	-1	-49	12	9	11	38*	68*
CCC(C(=O)OCC(=O)c1c(N)n(CC(C)C)c(=O)n(C)c1=O)c1ccccc1 (stereo unspecified)	2	1	1	5	0	11	x	x
COc1cccc(C2=Nn3c(nnc3-c3ccccc3O)SC2)c1	-9	-3	-4	7	11	12	x	x
O=C(CCCN1C(=O)/C(=C/c2ccccc2Cl)SC1=S)NNC(=O)c1ccc(Cl)cc1Cl	72*	-2	81*	27	3	34	39*	42*
Cn1c(COc2ccccc2O)[n+](C)c2ccccc21	0	7	0	7	20	-9	x	x
Cc1cccc(-n2ncc3c(N(C)C4CCCCC4)ncnc32)c1	87*	1	62*	81*	77*	81*	49*	92*
CC(C)C(C(=O)NCc1ccccc1)N1CCN(CCN2CCOCC2)CC1 (stereo unspecified)	-9	0	-21	x	x	x	x	x
Cc1ccc(Cn2ccc(NC(=O)c3cc(C4CC4)on3)n2)cc1	39*	-1	18	10	-3	-5	-7	-9
N=c1c2c(n(Cc3ccc(Br)cc3)c3c1CCC3)CCCC2	68*	0	-19	42	93*	75*	24*	61*
COc1ccc2cc3[n+](cc2c1OC)CCc1cc2c(cc1-3)OCO2	53*	2	-3	10	34	-26	14*!	54*!
C=CCn1c(O)c(N=NC(=S)Nc2ccccc2F)c2ccccc21	22	-8	5	8	14	16	x	x
c1ccc(Cn2cnc3ccccc32)cc1	-48	-3	-67	-90	-128	-69	x	x
COC1=CC(=O)c2c(ccc3ncnc(N)c23)C1=O	55*	-8	62*	60	72	69*	62*	44*
Cc1cc(NC(=O)COC(=O)CNS(=O)(=O)c2c(F)cc(F)cc2Br)no1	85*	-1	-13	12	-15	-1	-1	-12
CC(c1c[nH]c2ccccc12)c1cn(C)c2ccccc12 (stereo unspecified)	1	x	21	x	x	x	x	x
